Bioassay records as filed in PubChem BioAssay.
This excerpt belongs to a sample that is enriched for hits.
PD-1 reversal – reversal of PD-1 mediated T-cell inhibition. primary human CD4 T cells, PD-L1 beads, CellTiter-Glo 96 h. activation, % (test concentration not listed). 29,000 tested, under 10 active. AID 2316; call rule not given here;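 further: 0% = median vehicle wells and 100% = positive control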
STK33 inh – inhibitors of human STK33 kinase; inhibition, % at 12.5 µM; Q9BYT3; 27,000 compounds, 0.44% hits; ADP-Glo luminescence, MBP substrate; in the data active means inhibition above about 20%; inconclusive means no clear call, values can overlap the other calls
Target sequence (Q9BYT3 whole entry, looked up): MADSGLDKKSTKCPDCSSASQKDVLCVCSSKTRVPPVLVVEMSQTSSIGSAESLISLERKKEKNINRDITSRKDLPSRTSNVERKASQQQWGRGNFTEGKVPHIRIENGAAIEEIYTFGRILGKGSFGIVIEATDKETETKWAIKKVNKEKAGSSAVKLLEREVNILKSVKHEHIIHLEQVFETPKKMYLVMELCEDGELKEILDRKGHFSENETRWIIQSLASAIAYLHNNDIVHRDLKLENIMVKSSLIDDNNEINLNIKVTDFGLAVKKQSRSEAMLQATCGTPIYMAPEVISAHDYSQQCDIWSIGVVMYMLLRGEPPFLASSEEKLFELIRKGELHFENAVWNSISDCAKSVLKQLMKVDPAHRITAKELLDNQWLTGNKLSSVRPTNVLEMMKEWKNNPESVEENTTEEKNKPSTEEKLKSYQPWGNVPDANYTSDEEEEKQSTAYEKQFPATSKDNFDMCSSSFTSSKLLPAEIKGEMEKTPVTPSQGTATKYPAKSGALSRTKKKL
NOMO-1 viab – STK33 inhibitor candidate reducing NOMO-1 cell viability. NOMO-1 AML viability, CellTiter-Glo luminescence, 72 h. inhibition, % (concentration not given with the values). 37,000 compounds, 7.5% hits; in the data active means inhibition above about 80%; inconclusive means no clear call, values can overlap the other calls
* hit, by the source's call; ? = inconclusive; . = no result given.

SMILES | PD-1 reversal | STK33 inh | NOMO-1 viab
C[C@@H]1CN([C@@H](C)CO)C(=O)c2cc(N(C)C)ccc2O[C@@H]1CN(C)Cc1ccc(C(=O)Nc2ccccc2N)cc1 | -3 | . | 110*
COC(=O)c1c(NC(=O)COc2cc(C)ccc2C)sc2c1CCC2 | . | 4 | -7
C[C@@H]1CN([C@H](C)CO)C(=O)c2cc(NC(=O)Cc3cn(C)c4ccccc34)ccc2O[C@@H]1CN(C)C(=O)Nc1cccc2ccccc12 | -5 | . | 99*
C[C@H](CO)N1C[C@H](C)[C@@H](CN(C)Cc2ccc(C(=O)O)cc2)Oc2c(NC(=O)C3CCCCC3)cccc2C1=O | 1 | . | 0
Cc1ccc(Cl)cc1NC(=O)CSc1nnc(-c2ccc([N+](=O)[O-])cc2)n1-c1ccccc1 | -3 | -2 | 35
C[C@H](CO)N1C[C@H](C)[C@@H](CN(C)Cc2ccc(-c3ccccc3)cc2)Oc2ccc(NC(=O)Nc3ccc4c(c3)OCO4)cc2C1=O | 0 | . | 120*
CC(O)(C(=O)Nc1ccc(S(=O)(=O)c2ccccc2)cc1)C(F)(F)F (stereo not given) | . | -4 | 38
CC1(C)CC[C@]2(C(=O)OC3OC(CO)C(O)C(O)C3O)CC[C@]3(C)C(=CCC4[C@@]5(C)CC[C@H](OC6OC(C(=O)O)C(O)C(O)C6O)C(CO)(CO)C5CC[C@]43C)[C@@H]2C1 (stereo not given in full) | -3 | -3 | 120*
C[C@H](CO)N1C[C@H](C)[C@H](CN(C)C(=O)Nc2ccc(C(F)(F)F)cc2)Oc2ccc(NC(=O)Nc3ccc(C(F)(F)F)cc3)cc2CC1=O | . | . | 114*
O=C(Nc1ccc(I)cc1C(=O)NCc1cccnc1)c1ccco1 | . | 18 | 34
CN1C(=O)[C@@]2(Cc3ccccc3)SSS[C@]1(CO)C(=O)N2C | -17 | -10 | 108*
COc1ccccc1NC(=O)CN(c1cc(Cl)c(Cl)cc1Cl)S(C)(=O)=O | 1 | 0 | 1
COc1ccc(OC)c(NC(=O)c2ccc(CSc3nnnn3C)cc2)c1 | 1 | 5 | -23
C[C@@H]1CN([C@H](C)CO)C(=O)c2cccc(NC(=O)Nc3ccc4c(c3)OCO4)c2O[C@@H]1CN(C)Cc1ccc(-c2ccccc2)cc1 | -2 | . | 94*
C[C@@H]1CN([C@H](C)CO)C(=O)Cc2cc(NC(=O)Cc3cn(C)c4ccccc34)ccc2O[C@@H]1CN(C)Cc1ccc(-c2ccccc2)cc1 | -5 | -2 | 110*
C[C@H]1CN([C@@H](C)CO)C(=O)c2cc(N(C)C)ccc2O[C@@H]1CN(C)Cc1ccc(C(=O)Nc2ccccc2N)cc1 | -2 | . | 112*
Cc1ccc(C)c(OC(=O)CS(=O)c2ccccc2[N+](=O)[O-])c1 (stereo not given) | -2 | -4 | 120*
C[C@H]1CN([C@@H](C)CO)C(=O)Cc2cc(NC(=O)Nc3ccc(C(F)(F)F)cc3)ccc2O[C@H]1CN(C)Cc1ccncc1 | -2 | 0 | 134*
Cc1cc2ncc(-c3ccccc3)nc2cc1C | 3 | 3 | 20
COc1ccccc1NC(=O)CSc1nnc(-c2ccc(Br)cc2)n1C | -1 | -2 | 8
Cn1c(SCC(=O)Nc2ccc(Br)c(Cl)c2)nnc1-c1ccco1 | -4 | 9 | 24
C[C@@H]1CN([C@@H](C)CO)C(=O)c2cc(NC(=O)Nc3ccc(C(F)(F)F)cc3)ccc2O[C@H]1CN(C)Cc1ccccc1 | -3 | 3 | 96*
C[C@@H]1CN([C@H](C)CO)C(=O)Cc2cc(NS(=O)(=O)c3ccc(Cl)cc3)ccc2O[C@H]1CN(C)Cc1ccccc1 | . | -1 | 46
Nc1nc(CSc2nnc3c(n2)[nH]c2ccccc23)cs1 | 0 | . | -11
Cc1noc(C)c1S(=O)(=O)Nc1cccc2c1O[C@H](CN(C)Cc1ccc(C(=O)Nc3ccccc3N)cc1)[C@H](C)CN([C@H](C)CO)C2=O | 0 | . | 118*
SMILES | PD-1 reversal | STK33 inh | NOMO-1 viab
C[C@@H]1CN([C@@H](C)CO)C(=O)c2cc(NC(=O)Nc3ccccc3)ccc2O[C@H]1CN(C)Cc1ccc(C(F)(F)F)cc1 | 1 | . | 79
Cc1nn(-c2ccccc2)c(C)c1Sc1n[nH]c(=O)[nH]c1=O | 0 | . | 34
COC(=O)[C@@]1(Cc2ccccc2CN=[N+]=[N-])N=C(c2ccc(OCCCO)cc2)O[C@H]1c1ccccc1CN=[N+]=[N-] | . | 15 | .
CS(=O)(=O)N(CC(=O)Nc1ccc(F)c(Cl)c1)c1ccc2c(c1)OCCO2 | 1 | 1 | 14
O=c1cc(-c2ccccc2)oc2ccc(O)cc12 | 2 | 1 | 8
Cc1cc(C)c(S(=O)(=O)N(C)CC(=O)Nc2cc([N+](=O)[O-])ccc2C)c(C)c1 | 1 | 1 | 21
O=C(O)CCc1ccc(-c2ccccc2)n1-c1ccc([N+](=O)[O-])cc1 | . | -5 | 11
C[C@@H]1CN([C@H](C)CO)C(=O)c2cccc(NC(=O)Nc3ccc(F)cc3)c2O[C@H]1CN(C)Cc1ccc(C(F)(F)F)cc1 | -5 | . | 83*
C[C@@H]1CN([C@H](C)CO)C(=O)Cc2cc(NC(=O)C3CCCCC3)ccc2O[C@@H]1CN(C)Cc1ccc(C(=O)Nc2ccccc2N)cc1 | 0 | . | ?
Cc1cc(Cl)ccc1NC(=O)Cn1cnc2sc(C)c(-c3ccc(F)cc3)c2c1=O | . | -4 | 34
CCn1c(SCC(=O)c2ccc(OC)cc2)nnc1-c1cccs1 | -2 | -1 | 30
C[C@H](CO)N1C[C@H](C)[C@H](CN(C)Cc2ccc3c(c2)OCO3)Oc2ccc(NS(=O)(=O)c3ccc(Cl)cc3)cc2CC1=O | 3 | 1 | 13
COc1ccc(Cl)cc1Nc1nc(N)nc(-c2oc3ccccc3c2C)n1 | 0 | 5 | 12
CCOC(=O)c1c(NC(=S)N(C)Cc2c(C)nn(C)c2C)sc2c1CCCCCC2 | -2 | -1 | 38
Cc1c(NC(=S)NCCc2c[nH]c3ccccc23)c(=O)n(-c2ccccc2)n1C | 1 | 0 | 3
COc1ccc(C)cc1NC(=O)CN(c1ccc(I)cc1)S(C)(=O)=O | -6 | -7 | 26
O=c1c(-c2nn[nH]n2)coc2ccccc12 | 0 | . | 31
C[C@H]1CN([C@@H](C)CO)C(=O)c2cc(NC(=O)Cc3ccccc3)ccc2O[C@H]1CN(C)Cc1ccc(C(=O)Nc2ccccc2N)cc1 | -2 | . | 108*
CC(C)(C)Nc1cccccc1=NCc1ccccc1 | -3 | . | 92*
O=C(CSc1nnc(-c2ccc([N+](=O)[O-])cc2)n1-c1ccccc1)Nc1ccc(F)cc1 | -1 | -1 | 16
Cc1ccc(S(=O)(=O)N(C)C[C@@H]2Oc3c(NC(=O)NC4CCCCC4)cccc3C(=O)N([C@H](C)CO)C[C@@H]2C)cc1 | -4 | . | 91*
C[C@@H]1CN([C@@H](C)CO)C(=O)c2cccc(NC(=O)c3nc4ccccc4s3)c2O[C@H]1CN(C)Cc1ccc(Cl)c(Cl)c1 | -1 | . | 49
N#Cc1c(NC(=O)CCCOc2ccc(Cl)cc2Cl)sc2c1CCCC2 | . | -2 | 33
C[C@@H]1CN([C@@H](C)CO)C(=O)Cc2cc(NS(=O)(=O)c3ccc(F)cc3)ccc2O[C@@H]1CN(C)Cc1ccc(-c2ccccc2)cc1 | . | 5 | ?
